An excerpt weighted towards active compounds, which were near 7.6% of everything screened.
Gal4-VP16 FLuc: VP16 counterscreen qHTS for inhibitors of ROR gamma transcriptional activity | Drosophila S2 Gal4-VP16 UAS-luciferase, luminescence, 20 h | Potency, µM (doses to about 53.6 µM), for the others: at the top dose activity, negative = inhibition, usual class: inhibitors | 3.5% of 310,000 active | AID 2546, 2010;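 note: Gal4-VP16 expression switched on by copper sulfate through the metallothionein promoter; potency is the fitted concentration of half-maximal effect; % is set by controls: 0 for no effect and ±100 for the full control effect; nearly all actives have a fitted effect of over 50% in size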
RORgamma inh: qHTS for inhibitors of ROR gamma transcriptional activity; AID 2551, 2010; Drosophila S2 Gal4-RORgamma UAS-luciferase reporter, 20 h; Potency, µM (series often up to 53.6 µM), without a hit: at the top dose activity change, negative = inhibition, usual class: inhibitors; Nuclear receptor ROR-gamma (Mus musculus), P51450; 5.4% of 310,000 active; note: potency is the fitted concentration of half-maximal effect; % is set by controls: 0 for no effect and ±100 for the full control effect; nearly all actives have a fitted effect of over 60% in size
Target sequence (P51450 whole entry, looked up, the tested form may be a part): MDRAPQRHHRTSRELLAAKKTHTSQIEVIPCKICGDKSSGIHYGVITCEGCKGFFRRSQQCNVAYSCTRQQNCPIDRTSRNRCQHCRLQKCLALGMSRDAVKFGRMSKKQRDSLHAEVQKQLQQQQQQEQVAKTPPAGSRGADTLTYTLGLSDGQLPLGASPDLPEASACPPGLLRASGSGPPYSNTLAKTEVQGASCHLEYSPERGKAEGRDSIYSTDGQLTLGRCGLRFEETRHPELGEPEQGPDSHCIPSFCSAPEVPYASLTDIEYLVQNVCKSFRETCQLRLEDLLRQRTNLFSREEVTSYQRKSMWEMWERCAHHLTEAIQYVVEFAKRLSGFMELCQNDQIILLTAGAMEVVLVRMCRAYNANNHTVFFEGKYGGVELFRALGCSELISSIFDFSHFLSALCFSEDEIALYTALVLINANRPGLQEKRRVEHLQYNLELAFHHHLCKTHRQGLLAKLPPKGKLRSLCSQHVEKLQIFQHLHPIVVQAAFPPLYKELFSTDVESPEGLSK
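Drosophila S2 cells stably expressing Gal4-DBD/mouse RORγ fusion under metallothionein promoter plus UAS-luciferase; compound 1 h, then 700 uM CuSO4 induction for 20 h at ambient temperature; inhibition read as reduced luminescence.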
p53 reactivator: qHTS assay for re-activators of p53 using a Luc reporter; H1299 p53-A138V BP100-luciferase reporter, luminescence, 24 h; Potency, µM (titrated, usually from 92.2 µM), for inactives: at the highest dose activity change, positive = activation, hits mostly activators; 0.063% of 320,000 active; AID 504706, 2011; note: potency is the fitted concentration of half-maximal effect; % of control where 0% means no effect; nearly all actives have a fitted effect of over 45% in size
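H1299 (p53-null), stable ts p53-A138V + BP100-Luc; 1000 cells/well, Opti-MEM/10% FBS; cpd 4 pt, 1:5; 24 h, 37 deg C, 5% CO2; detection reagent 10 min RT; luminescence.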
Giardia kill: Small Molecules that selectively kill Giardia lamblia: qHTS. Giardia lamblia trophozoite viability. activity change, % at 7.66 µM, hits read low. 0.15% of 340,000 active. AID 540267, 2011; in the data active = activity change below about -80%; inconclusive = between about -30% and that limit;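 note: parasites exposed to compound for two days anaerobically before the ATP read; % is set by controls: 0 for no effect and ±100 for the full control effect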
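Luminescence from cellular ATP indicates surviving trophozoites (100 cells/well) following 48 hrs anaerobic compound treatment at 37 deg C; signal develops 15-30 min at room temperature.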
BRCA1 expr up: qHTS Assay to Identify Small Molecule Activators of BRCA1 Expression; MCF7-BRCA1-FFLuc reporter, luminescence, 48 h; response scale: scaled: vehicle 0%, 10 µM genistein 100%; Potency, µM (series often up to 46.1 µM), inactives show at the top dose activation, hits mostly activators; 1.1% of 380,000 active; AID 624202, 2012; note: potency is the fitted concentration of half-maximal effect; nearly all actives have a fitted effect of over 80% in size
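First, MCF7-BRCA1-FFLuc cells (2000/well) attach for 2 h; next, compounds are pin-added and incubated 48 h at 37 °C; finally, luciferase reagent is added and luminescence read after 15 min.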
ELG1 DNA repair: qHTS screen for small molecules that inhibit ELG1-dependent DNA repair in human embryonic kidney (HEK293T) cells expressing luciferase-tagged ELG1. AID 504467, 2011. HEK293T ELG1-luciferase reporter, luminescence, 16 h; DNA damage induced by 5-fluorouridine. 2.3% of 330,000 active. Potency, µM (doses to about 46.1 µM), inactives show at the highest dose activity change, negative = inhibition, most hits filed as inhibitors; note: potency is the fitted concentration of half-maximal effect; % is set by controls: 0 for no effect and ±100 for the full control effect; nearly all actives have a fitted effect of over 55% in size
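Quantitative HTS, concentration-response format. 2,000 cells/well co-treated with 5-fluorouridine and compound, 16 hr in 5% CO2 at 37 °C; ONE-Glo luminescence read after 30 min.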
* = called active by the depositor; ? = inconclusive; . = no result shown; [ ] = remark or other dose. Unless noted, calls come from the whole dose curve; as a rule, active = well fitted curve in the direction sought with a large enough effect; inconclusive = small, poorly fitted or top-dose-only effect, or another doubt; inactive = no such curve, though single readings can be large; an effect the other way counts as inactive or inconclusive.

SMILES	Gal4-VP16 FLuc	RORgamma inh	p53 reactivator	Giardia kill	BRCA1 expr up	ELG1 DNA repair
C/C(=N\NC(=O)c1ccc(Cl)cc1)c1ccccn1	?	0.028µM*	?	-19	-54%	?
COc1cc(C(=O)N/N=C/c2ccsc2C)cc(OC)c1OC	?	13µM*	7%	9	-76%	20%
Cc1ccc(-c2n[nH]c(=S)n2C)cc1Cl	3.5µM*	0.56µM*	10%	5	13%	0%
Cc1ccccc1C(=O)N1CCN(c2ccc(NC(=S)NC(=O)c3ccco3)cc2)CC1	?	16µM*	.	?	-83%	?
CCCCN(C(=O)c1cc(S(=O)(=O)N2CCCCC2)ccc1Cl)c1c(N)n(CCC)c(=O)[nH]c1=O	.	.	.	-27	-4%	.
O=C(CSCc1ccccc1)N1CCN(c2ccc(F)cc2)CC1	-12%	?	?	12	26%	28%
COc1cc(/C=N/O)cc(Br)c1OCc1ccc(Cl)cc1	?	5.6µM*	-11%	0	6%	-6%
CCOC(=O)C1=C(O)c2ccccc2C(=O)/C1=C\c1ccc(CC)cc1	-1%[0.365 µM]	4.5µM*	-22%	-8	-55%	20%
COc1ccc(S(=O)(=O)Nc2ccc(C)c(S(=O)(=O)N3CCOCC3)c2)cc1[N+](=O)[O-]	.	.	9%	-17	-4%	7%
O=C(c1cn[nH]c1)c1cc(F)ccc1O	-10%	10%	-7%	-8	9%	21µM*
Cn1c(=O)c2c(nc(N3CCN(Cc4ccccc4)CC3)n2CCSc2ncccn2)n(C)c1=O	0%	39%	1%	.	.	5.2µM*
COc1cccc(NC(=O)CN(c2ccccc2OC)S(=O)(=O)c2cccs2)c1	.	.	-18%	-3	-35%	21µM*
Cc1ccc(C)c2[nH]c(=O)c(CN(CCN3CCOCC3)Cc3nnnn3CC3CCCO3)cc12 (centres undefined)	-1%	-22%	-3%	11	0%	16µM*
O=C(CCn1c(=O)c2cccn2c2cccnc21)NCCCN1CCN(c2ccc(F)cc2)CC1	.	.	.	.	-21%	.
COc1ccc(C2=C(C=Nc3c(C)n(C)n(-c4ccccc4)c3=O)C(c3ccccc3C)c3ccccc3O2)cc1OC (centres undefined)	-3%	13%	-2%	-3	-23%	2.9µM*
CCN(CC)S(=O)(=O)c1cccc(C(=O)Nc2nc3cc4c(cc3s2)OCCO4)c1	8%	13%	2%	13	-64%	12µM*
COc1ccccc1NC(=O)c1nnn(CC(=O)Nc2cccc(SC)c2)c1N	?	6.3µM*	?	-4	3%	?
C=CCN(c1ccccc1Cl)S(=O)(=O)c1cccc(C(=O)NCCc2ccc(OC)cc2)c1	-15%	27%	-3%	20	-67%	?
CCOC(=O)CCCCCC(=O)Nc1ccc2c(c1)C(=O)N([C@H](C)CO)C[C@H](C)[C@@H](CN(C)C(=O)Nc1ccc(OC)cc1)O2	.	.	3%	-22	6%	15%
Cc1cccc(NCC(=O)N/N=C\c2cccn2C)c1	7%	-11%	2%	-23	-1%	14%
O=C(NCc1ccc(F)cc1)N1CCN(S(=O)(=O)c2ccccc2F)CC1	-3%	2%	1%	7	0%	0%
O=C(Nc1nonc1-c1ccc(Cl)cc1)c1ccccc1	?	11µM*	0%	11	-41%	?
Cc1nc(S(=O)(=O)Cc2ccccc2)nc2c1CCC2	-15%[10 µM]	4%	-9%	-2	17%	?
OCc1ccccc1O[C@H]1OC(CO)C(O)C(O)C1O (some centres undefined)	3%	2%	.	.	.	.
Cc1cc(C)c(NC(=O)COC(=O)C2=COCCO2)c(Cl)c1	.	.	0%	12	3%	3%
SMILES	Gal4-VP16 FLuc	RORgamma inh	p53 reactivator	Giardia kill	BRCA1 expr up	ELG1 DNA repair
Cc1ccccc1C(=O)NC(=O)Nc1ccc(-n2nc(C(F)(F)F)cc2C(F)(F)F)cc1	.	.	.	.	16%	.
N/C(=N\OC(=O)c1ccc(Cl)cc1)c1ccccn1	10µM*	8.9µM*	?	-21	-82%	?
Cc1cccc(OCC(=O)NCC(=O)N/N=C/c2cc(Br)cc(Br)c2O)c1	6.3µM*	2µM*	?	-2	-46%	?
Cc1cc(NC(=S)NC(=O)/C=C/c2ccc(S(=O)(=O)N3CCOCC3)cc2)ccc1Br	-6%	7.1µM*	0%	6	-26%	-9%
CC(C)(C)C1=CC(=O)C(N2CCOCC2)=CC1=O	?	10µM*	?	-1	5%	2%
Cc1c(/C=C/C(=O)c2ccccc2)cnn1C	-17%	-9%	?	-6	?	?
CC(=O)C[C@@H](O)CC(=O)[C@@H]1OC(=O)CCCCCCCCc2ccccc21	.	.	-1%	-8	-5%	15%
CCOC(=O)C(CSCC(=O)c1ccc(Cl)cc1Cl)NC(=O)OC(C)(C)C (centres undefined)	?	?	1%	0	-4%	10%
O=C(c1ccco1)n1nc(-c2ccccc2)nc1NCc1ccc(F)cc1	.	.	.	.	9%	.
CCOCCCn1c(=S)[nH]c2cc(C(=O)N3CCN(C)CC3)ccc2c1=O	-2%	2%	-8%	10	-27%	-6%
CCNc1ccc(Br)cc(C(=O)/C=C/c2ccc3c(c2)OCO3)c1=O	-6%	-20%	-8%	4	-31%	-11%
COc1ccc(/C=C/C(=O)Nc2cc(C)on2)cc1	-8%	-10%	?	2	4.5µM*	?
CC(=O)N1c2ccc(S(=O)(=O)N(C)CC(=O)Nc3ccccc3C)cc2CC1C (centres undefined)	-11%	2%	-7%	33	39%	16µM*
O=C(Nc1cccc(O)c1)c1ccc([N+](=O)[O-])cc1Cl	6%	18%	?	-1	5µM*	?
CCCCNC(=S)NNC(=O)CCn1cc(C)cn1	6.3µM*	1.6µM*	0%	6	14%	-9%
O=C(NC1CCCCC1)N1CCN(Cc2ccco2)CC1	4%	1%	4%	11	19%	15%
Cc1cccc(C)c1NC(=S)N=Nc1c(O)n(C)c2ccc(S(=O)(=O)N3CCOCC3)cc12	4.5µM*	1.3µM*	-3%	5	-37%	?
Cc1ccc(C2(C)NC(=O)N(CC(=O)N3CCN(S(=O)(=O)c4ccccc4[N+](=O)[O-])CC3)C2=O)cc1 (centres undefined)	.	.	.	-14	-24%	.
O=C(/C=C/c1ccccc1Cl)NCCc1ccccc1	-5%	5%	?	-11	11µM*	?
CC(=O)SC1CC(=O)N(c2ccc(C(C)(C)C)cc2)C1=O (centres undefined)	?	7.1µM*	4%	-2	0%	0%
CCC1C(=NO)C(CC)C(c2ccccc2)NC1c1ccccc1 (centres undefined)	?	?	6%	-30	-70%	-5%

Source: PubChem BioAssay (National Center for Advancing Translational Sciences (NCATS))
